From ChEMBL document CHEMBL1961873, “Compounds: GSK PKIS; Assays: Nanosyn kinase panel” (2012) come the findings set out here.

In test [1] the target is T1, Serine/threonine-protein kinase D2 (Homo sapiens) (UniProt Q9BZL6).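 Further: mean value of PRKD2 inhibition, from the GSK PKIS screening panel.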
T1 sequence (whole entry): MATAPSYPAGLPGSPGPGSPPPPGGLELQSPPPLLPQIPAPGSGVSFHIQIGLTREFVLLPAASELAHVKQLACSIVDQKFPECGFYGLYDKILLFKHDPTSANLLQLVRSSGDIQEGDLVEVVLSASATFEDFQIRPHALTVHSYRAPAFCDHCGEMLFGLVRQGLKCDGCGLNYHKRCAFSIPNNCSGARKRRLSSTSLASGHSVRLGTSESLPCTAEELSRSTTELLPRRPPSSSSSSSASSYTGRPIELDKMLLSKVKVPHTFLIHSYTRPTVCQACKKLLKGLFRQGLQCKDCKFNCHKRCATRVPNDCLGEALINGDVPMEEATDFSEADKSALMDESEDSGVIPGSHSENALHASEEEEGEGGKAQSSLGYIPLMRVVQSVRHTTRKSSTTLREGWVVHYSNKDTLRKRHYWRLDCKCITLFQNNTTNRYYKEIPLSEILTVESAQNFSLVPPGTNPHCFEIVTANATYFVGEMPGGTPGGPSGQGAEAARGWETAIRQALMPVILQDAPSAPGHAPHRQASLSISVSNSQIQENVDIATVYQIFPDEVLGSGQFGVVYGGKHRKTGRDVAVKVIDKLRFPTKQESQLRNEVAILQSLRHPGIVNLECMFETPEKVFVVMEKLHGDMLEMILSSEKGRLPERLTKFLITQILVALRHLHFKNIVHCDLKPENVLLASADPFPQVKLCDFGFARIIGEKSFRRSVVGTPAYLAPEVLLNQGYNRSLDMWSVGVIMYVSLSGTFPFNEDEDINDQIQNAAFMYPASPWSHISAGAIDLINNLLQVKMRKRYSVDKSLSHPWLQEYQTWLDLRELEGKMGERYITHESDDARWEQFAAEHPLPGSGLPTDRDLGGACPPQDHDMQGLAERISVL
As to conditions: at 1 µM.

The target in test [2] is T2, Serine/threonine-protein kinase D3 (Homo sapiens) (UniProt O94806).
T2 sequence (whole entry): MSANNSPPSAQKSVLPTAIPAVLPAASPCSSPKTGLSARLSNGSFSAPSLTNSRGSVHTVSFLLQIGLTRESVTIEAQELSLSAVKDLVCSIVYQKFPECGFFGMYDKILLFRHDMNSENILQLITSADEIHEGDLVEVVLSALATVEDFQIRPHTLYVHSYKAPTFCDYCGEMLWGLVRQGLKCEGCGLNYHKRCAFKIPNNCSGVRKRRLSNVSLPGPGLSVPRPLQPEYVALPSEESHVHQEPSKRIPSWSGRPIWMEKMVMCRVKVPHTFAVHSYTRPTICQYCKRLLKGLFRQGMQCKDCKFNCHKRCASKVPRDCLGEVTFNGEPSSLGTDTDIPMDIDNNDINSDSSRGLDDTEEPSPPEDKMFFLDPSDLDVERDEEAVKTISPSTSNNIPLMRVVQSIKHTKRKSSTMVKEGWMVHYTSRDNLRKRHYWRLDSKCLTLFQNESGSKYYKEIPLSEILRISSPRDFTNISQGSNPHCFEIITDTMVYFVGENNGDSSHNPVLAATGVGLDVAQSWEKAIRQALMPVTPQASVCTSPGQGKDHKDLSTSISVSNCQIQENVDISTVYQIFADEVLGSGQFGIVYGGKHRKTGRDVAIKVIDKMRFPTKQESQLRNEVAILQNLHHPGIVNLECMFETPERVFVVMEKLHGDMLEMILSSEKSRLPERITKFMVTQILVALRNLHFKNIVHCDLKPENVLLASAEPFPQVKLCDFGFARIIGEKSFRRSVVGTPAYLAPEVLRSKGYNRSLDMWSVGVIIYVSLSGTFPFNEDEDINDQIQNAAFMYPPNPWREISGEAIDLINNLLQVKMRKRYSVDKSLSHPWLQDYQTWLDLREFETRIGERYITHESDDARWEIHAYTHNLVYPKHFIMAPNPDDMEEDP
The conditions noted are these: at 0.1 µM.

The target of test [3] is T2, Serine/threonine-protein kinase D3 (Homo sapiens). The conditions noted are these: at 1 µM.
For test [4], the target named is T3, cGMP-dependent protein kinase 1 (Homo sapiens) (UniProt Q13976).
T3 sequence (whole entry): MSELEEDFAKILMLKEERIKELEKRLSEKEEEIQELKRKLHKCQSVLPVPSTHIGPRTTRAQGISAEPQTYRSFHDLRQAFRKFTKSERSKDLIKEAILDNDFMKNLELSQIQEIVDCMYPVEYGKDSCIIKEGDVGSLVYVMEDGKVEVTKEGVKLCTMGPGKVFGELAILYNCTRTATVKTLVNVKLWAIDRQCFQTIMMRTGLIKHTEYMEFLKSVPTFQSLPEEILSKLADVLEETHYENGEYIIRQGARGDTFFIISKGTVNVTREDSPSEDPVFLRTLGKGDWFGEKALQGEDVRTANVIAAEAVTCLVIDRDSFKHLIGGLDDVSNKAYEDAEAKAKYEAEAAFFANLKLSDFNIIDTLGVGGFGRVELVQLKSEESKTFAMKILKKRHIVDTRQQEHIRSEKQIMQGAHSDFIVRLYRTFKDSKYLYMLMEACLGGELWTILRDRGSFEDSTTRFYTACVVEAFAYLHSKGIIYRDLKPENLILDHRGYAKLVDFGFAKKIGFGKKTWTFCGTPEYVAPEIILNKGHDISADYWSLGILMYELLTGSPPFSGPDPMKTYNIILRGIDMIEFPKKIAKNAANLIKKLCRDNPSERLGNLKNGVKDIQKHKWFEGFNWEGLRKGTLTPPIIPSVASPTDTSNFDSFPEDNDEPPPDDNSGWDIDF
As to conditions: at 0.1 µM.

For test [5], the target named is T4, cGMP-dependent protein kinase 2 (Homo sapiens) (UniProt Q13237).
T4 sequence (whole entry): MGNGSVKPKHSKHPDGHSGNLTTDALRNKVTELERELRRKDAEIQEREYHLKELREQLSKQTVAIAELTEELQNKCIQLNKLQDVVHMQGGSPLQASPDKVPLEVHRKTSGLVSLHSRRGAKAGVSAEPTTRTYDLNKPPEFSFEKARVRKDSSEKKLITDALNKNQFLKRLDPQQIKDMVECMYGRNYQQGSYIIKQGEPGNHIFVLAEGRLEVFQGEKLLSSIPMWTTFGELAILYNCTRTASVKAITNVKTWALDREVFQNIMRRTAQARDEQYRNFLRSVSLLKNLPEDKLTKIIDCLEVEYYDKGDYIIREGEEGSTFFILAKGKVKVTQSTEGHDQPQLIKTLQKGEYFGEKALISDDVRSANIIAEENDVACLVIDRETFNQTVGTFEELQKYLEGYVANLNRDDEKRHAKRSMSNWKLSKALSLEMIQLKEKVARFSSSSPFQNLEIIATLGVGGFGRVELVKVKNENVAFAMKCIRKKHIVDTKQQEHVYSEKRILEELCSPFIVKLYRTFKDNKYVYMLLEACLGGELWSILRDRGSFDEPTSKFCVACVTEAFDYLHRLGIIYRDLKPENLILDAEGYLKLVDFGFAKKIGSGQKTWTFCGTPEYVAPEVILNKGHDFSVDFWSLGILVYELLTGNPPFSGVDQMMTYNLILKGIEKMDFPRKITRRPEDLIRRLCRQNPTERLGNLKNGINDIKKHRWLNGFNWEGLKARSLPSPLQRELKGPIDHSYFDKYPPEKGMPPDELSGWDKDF
The conditions noted are these: at 0.1 µM.

Test [6] addresses T4, cGMP-dependent protein kinase 2 (Homo sapiens). As to conditions: at 1 µM.
For test [7], the target named is T5, cAMP-dependent protein kinase catalytic subunit PRKX (Homo sapiens) (UniProt P51817).
T5 sequence (whole entry): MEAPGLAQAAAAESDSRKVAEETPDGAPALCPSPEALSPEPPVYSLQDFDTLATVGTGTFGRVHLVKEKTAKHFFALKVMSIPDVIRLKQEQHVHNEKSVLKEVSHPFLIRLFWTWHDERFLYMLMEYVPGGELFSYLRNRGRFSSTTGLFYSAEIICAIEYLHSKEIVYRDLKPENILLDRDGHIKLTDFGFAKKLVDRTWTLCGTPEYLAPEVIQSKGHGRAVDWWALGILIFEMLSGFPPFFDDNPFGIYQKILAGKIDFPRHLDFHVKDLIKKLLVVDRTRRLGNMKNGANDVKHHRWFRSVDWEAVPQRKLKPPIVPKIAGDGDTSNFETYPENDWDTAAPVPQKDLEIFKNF
The conditions noted are these: at 0.1 µM.

The target in test [8] is T5, cAMP-dependent protein kinase catalytic subunit PRKX (Homo sapiens). The conditions noted are these: at 1 µM.
For test [9], the target named is Rho-associated protein kinase 1 (Homo sapiens) (UniProt Q13464). The conditions noted are these: at 0.1 µM.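 Further: values are mean percent inhibition of ROCK1.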
The target of test [10] is T3, cGMP-dependent protein kinase 1 (Homo sapiens). The conditions noted are these: at 1 µM.

Sequence of Rho-associated protein kinase 1 (Homo sapiens) (Q13464 2-1354 limits assumed): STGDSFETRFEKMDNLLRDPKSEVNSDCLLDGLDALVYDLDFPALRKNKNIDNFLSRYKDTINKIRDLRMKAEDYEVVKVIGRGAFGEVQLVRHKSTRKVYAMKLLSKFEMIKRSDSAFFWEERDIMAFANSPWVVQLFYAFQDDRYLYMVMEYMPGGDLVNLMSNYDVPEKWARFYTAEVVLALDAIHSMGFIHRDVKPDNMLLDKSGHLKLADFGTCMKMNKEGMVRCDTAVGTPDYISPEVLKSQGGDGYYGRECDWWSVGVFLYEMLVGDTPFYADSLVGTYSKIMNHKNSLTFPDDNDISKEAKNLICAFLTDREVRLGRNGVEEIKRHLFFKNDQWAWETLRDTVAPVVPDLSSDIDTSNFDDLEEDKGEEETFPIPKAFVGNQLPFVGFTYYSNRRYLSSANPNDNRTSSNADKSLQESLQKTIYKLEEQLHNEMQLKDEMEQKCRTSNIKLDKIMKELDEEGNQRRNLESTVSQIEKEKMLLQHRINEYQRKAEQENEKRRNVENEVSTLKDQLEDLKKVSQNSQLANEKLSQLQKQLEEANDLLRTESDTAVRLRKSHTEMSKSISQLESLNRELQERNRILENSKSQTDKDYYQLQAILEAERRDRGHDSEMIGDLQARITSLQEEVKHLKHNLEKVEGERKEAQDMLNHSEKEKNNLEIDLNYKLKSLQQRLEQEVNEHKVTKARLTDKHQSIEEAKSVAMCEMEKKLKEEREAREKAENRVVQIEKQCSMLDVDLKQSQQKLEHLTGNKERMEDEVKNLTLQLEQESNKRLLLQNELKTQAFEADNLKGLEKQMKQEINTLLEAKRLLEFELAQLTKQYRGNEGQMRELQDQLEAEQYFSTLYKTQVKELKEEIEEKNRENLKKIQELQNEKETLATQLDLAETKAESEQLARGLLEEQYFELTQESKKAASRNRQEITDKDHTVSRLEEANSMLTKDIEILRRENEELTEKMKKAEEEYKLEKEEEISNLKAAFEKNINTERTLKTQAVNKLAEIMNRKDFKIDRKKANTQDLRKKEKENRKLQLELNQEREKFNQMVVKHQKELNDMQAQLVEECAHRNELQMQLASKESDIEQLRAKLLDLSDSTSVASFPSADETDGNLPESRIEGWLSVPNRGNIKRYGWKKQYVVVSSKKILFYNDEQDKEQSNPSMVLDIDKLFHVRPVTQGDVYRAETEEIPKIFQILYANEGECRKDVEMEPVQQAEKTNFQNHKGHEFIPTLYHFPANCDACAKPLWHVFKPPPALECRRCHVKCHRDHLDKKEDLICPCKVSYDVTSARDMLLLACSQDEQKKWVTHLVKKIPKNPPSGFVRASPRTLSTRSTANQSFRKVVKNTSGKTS

Turning to `COc1cccc(-n2ncc3c(N/N=C/c4ccncc4)ncnc32)c1`, the inhibition was found to be 9.06% in test [1]; 5.79% in [2]; 9.03% in [3]; 3.25% in test [4]; 1.96% in test [5]; 6.05% in [6]. For the same compound, the figures for the inhibition in test [7], in test [8] and in [9] were 1.85%, 2.86% and 2.51%, respectively.

With `NS(=O)(=O)c1ccc(-c2ccc3c(NC(=O)C4CC4)n[nH]c3c2)cc1`, the inhibition was determined as 0.5% in test [1]; 1.37% in [2]; 0.5% in test [3]; 0.62% in test [4]; 1.57% in test [10]; 1.04% in [5]. The inhibition in test [6] was 3.29%; in test [7], 1.26%; in test [8] it was -1.16%; in test [9], 1.11%.

`COc1cc2c(cc1Nc1nc(Nc3ccsc3C(N)=O)c3cc[nH]c3n1)N(C(=O)CN(C)C)CCC2`: the inhibition is 39.7% in test [1]; 9.23% in [2]; 51.1% in test [3]; -0.55% in [4]; -0.01% in test [10]; 0.12% in [5]. For the same compound, the inhibition stood at 1.58% in [6], 2.02% in test [7], 1.29% in [8] and 5.03% in test [9].

For `Nc1nonc1-c1nc2cnccc2n1C1CCCCC1`, the inhibition in test [1] was 4.59%; in [2], -1.73%; in test [3], 2.27%; in test [4], 14.4%; in test [10], 61.2%; in test [5], 41.1%. Moreover, the inhibition in [6] worked out at 80.9%; in test [7], 3.71%; in [8], 21.7%; in [9] it was 31%.

Consider `CCn1c(-c2nonc2N)nc2c(C#CC(C)(C)O)ncc(OCC3CCNCC3)c21`, for which the inhibition in test [1] came to 3.59%; in test [2], 0.21%; in test [3], 4.23%; in test [4], 9.8%; in [10] it was 48.9%; in test [5] it was 35.4%. Also, the inhibition came out at 70.1% in test [6], 45.6% in test [7], 75.7% in test [8] and 1.94% in test [9].

`NC(=O)c1sc(-n2cnc3cc(C(F)(F)F)ccc32)cc1OCc1ccccc1Br`: the inhibition is 2.17% in [1]; 1.16% in [2]; 1.32% in test [3]; 0.44% in test [4]; -0.88% in [10]; 0.81% in test [5]. Besides, the inhibition in test [6] came out at 1.01%; in test [7] it was 0.67%; in test [8], 1.17%; in test [9] it was 0.41%.

With `COc1cc(C=NNc2ncnc3c2cnn3Cc2ccccc2)ccc1O`, the inhibition was 1% in test [1]; -4.03% in test [2]; -1.04% in test [3]; 0.15% in test [4]; 3.36% in test [10]; 0.26% in test [5]. The inhibition stood at 4.01% in [6], 0.31% in [7], 5.24% in test [8] and 1.47% in test [9].
